Experimental findings from paper PMC5540273 (PLoS ONE, 2017) are described below.
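Further: KINOMEscan kinase panel screen.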

The assay relates to EIF2AK1. The note with it: concentration: 1 μM, replicates: in singlicate; n = 1.
On to `Cc1ccc(C(=O)Nc2ccc(Nc3ccnc4cc(-c5nccs5)ccc34)cc2O)cc1.Cl` [GW494702], for which the “%Inh” value was 6%.
For `CC(C)c1nc(-c2cccc(NS(=O)(=O)c3c(F)cccc3F)c2F)c(-c2ccnc(Nc3ccc(N4CCOCC4)nc3)n2)s1` [GSK2008607], the “%Inh” value was 66%.
As for `Cl.c1ccc(-c2ccc3c(Nc4ccc5[nH]ccc5c4)ccnc3c2)nc1` [GW440138], the “%Inh” value was determined as 0%.
For `Nc1ncc(-c2cccnc2)c2scc(-c3ccc4c(c3)CCN4C(=O)Cc3ccccc3)c12` [GSK683281], the “%Inh” value worked out at 25%.
As to `COc1cc(Nc2nccc(-c3c(-c4cccc(NC(=O)c5c(F)cccc5F)c4)nn4ccccc34)n2)cc(OC)c1OC` [GSK323521], the “%Inh” value was determined as 39%.
As for `CCc1ccc(-c2ccc3c(c2)-c2c(cnn2C)S(=O)(=O)N3C)cc1`, the “%Inh” value was 0%.
The figure for `COC(=O)Nc1nc2cc(Oc3ccc(NC(=O)Nc4cc(C(F)(F)F)ccc4F)cn3)ccc2[nH]1.Cl.Cl` [GW681170] is 5%.
Next, `Cc1occc1-c1ncc(OC[C@@H](N)Cc2c[nH]c3ccccc23)cc1-c1ccc2[nH]nc(C)c2c1.O=C(O)C(F)(F)F` [GSK682037]: 0%; `O=C(Nc1cccc(Oc2ccc3nc(NC(=O)C4CC4)cn3n2)c1)c1ccccc1C(F)(F)F`: 0%; `CSc1cccc2c(-c3ccncn3)c(-c3ccc(F)cc3)nn12` [GW514786]: 0%.
Turning to `COc1cc(Nc2ncc3c(C)nc(-c4cc5ccccc5[nH]4)n3n2)cc(OC)c1OC` [GW869516], the “%Inh” value is listed as 0%.
As for `O=C(Nc1cccc(-c2nn3ccccc3c2-c2ccnc(Nc3cccc(C(F)(F)F)c3)n2)c1)c1c(F)cccc1F` [GSK292658], the “%Inh” value is recorded as 0%.
On to `CNC(=O)c1ccccc1Nc1nc(Nc2ccc(N3CCOCC3)cc2)ncc1Cl.Cl` [GSK1576028], for which the “%Inh” value is recorded as 0%.
Turning to `Cl.c1ccc(-c2ccc3c(Nc4ccc5[nH]ncc5c4)ccnc3c2)nc1` [GW440137], the “%Inh” value worked out at 0%.
`Cl.Cl.NCC(NC(=O)c1cc(-c2ccccc2)c(-c2ccnc3[nH]ccc23)s1)c1ccccc1` (stereo not shown) [GSK1321561]: the “%Inh” value is 0%.
For the compound `COc1cc2c(cc1OCCN1CCNCC1)ncc1c3ccc(C#N)cc3[nH]c21`, the “%Inh” value turned out to be 0%.
For the compound `CCn1c(-c2nonc2N)nc2c(C#CC(C)(C)O)ncc(OCCCCN)c21.O=C(O)C(F)(F)F.O=C(O)C(F)(F)F` [GSK507274], the “%Inh” value is on record as 27%.
On to `COc1cc(Nc2nccc(-c3c(-c4cccc(NC(=O)c5c(F)cccc5F)c4)nn4ncccc34)n2)cc(OC)c1OC` [GSK327238], for which the “%Inh” value is 0%.
Next, `COc1cc(Nc2nccc(N3CCC(NC(=O)Nc4cccc(C(C)=O)c4)C3)n2)cc(OC)c1OC` (stereo not shown) [GSK1379753]: 0%; `CN(C)S(=O)(=O)c1cc(-c2ccc3nccc(-c4cccc(S(N)(=O)=O)c4)c3c2)cnc1N` [GSK1669921]: 8%.
Consider `COCCOCCOc1cc2ncc3c4ccc(C#N)cc4[nH]c3c2cc1OC`, for which the “%Inh” value came out at 0%.
Next, `Nc1n[nH]c2cnc(-c3ccccc3)cc12` [SB-642124]: 4%; `CN1CCN(CCCNc2nccc(-c3c(-c4ccc(F)cc4)nn4cc(C(F)(F)F)ccc34)n2)CC1` [GW621581]: 0%.
As for `Nc1ncnc2c1nc(-c1ccccc1)n2-c1ccccc1` [SKF-97293], the “%Inh” value was found to be 20%.
Take `Cl.NC(=O)c1cccc(Nc2nccc(Nc3ccc(Oc4c(Cl)cccc4Cl)c(Cl)c3)n2)c1` [GW659009]: the “%Inh” value is on record as 13%.
Consider `Cc1ccc(F)c(C(=O)Nc2cccc(-c3nn4ccccc4c3-c3ccnc(Nc4cccc(F)c4)n3)c2)c1F` [GSK361061], for which the “%Inh” value turned out to be 9%.
Regarding `COc1cccc(-c2ccc3c(NC(=O)C4CC4)n[nH]c3n2)c1` [SB-710903], the “%Inh” value was 5%.
On to `CC(=O)N1CCN(c2ccc(Nc3nccc(-c4sc(C(C)C)nc4-c4cccc(NS(=O)(=O)c5cccc(Cl)c5)c4)n3)cn2)CC1` [GSK1660437], for which the “%Inh” value is reported as 19%.
The figure for `C[C@@H]1CC[C@@H](C(=O)Nc2ccccc2)CN1c1cc(-c2ccc3c(N)n[nH]c3c2)nc(N)n1` [GSK2286062] is 0%.
The figure for `Clc1ccc(-c2nn3ncccc3c2-c2ccnc(Nc3ccc4c(c3)OCCO4)n2)cc1` [GW829116] is 0%; for `Cc1ccc(C(=O)N2CC[C@@H](O)C2)cc1-n1c(C)cc(OCc2ccc(F)cc2F)c(Br)c1=O` it is 0%; for `CC(=O)Nc1nc2cnc(Nc3cc(NC(=O)c4cccc(C5(C#N)CC5)c4Cl)ccc3C)nc2s1` it is 0%.
The figure for `c1ccc(-c2cnc3nccnn23)cc1` [AH20685] is 0%; for `CCn1c(-c2nonc2N)nc2c(C#CC(C)(C)O)nc(OC[C@H](N)c3ccccc3)cc21` [GSK943949] it is 0%; for `Cl.Cl.NCC(C(=O)Nc1cc(Br)c(-c2ccnc3[nH]ccc23)s1)c1ccccc1` (stereo not shown) [GSK1269851] it is 0%.
With `COc1cccc(C2=C(Nc3ccc(Cl)c(C(=O)O)c3)C(=O)NC2=O)c1` [SB-390769], the “%Inh” value is reported as 99.6%.
Regarding `Cc1cccc(Nc2nc(N[C@H]3CCNC3)ncc2C(N)=O)c1.Cl` [GSK2197149], the “%Inh” value is given as 22%.
